# HT1080 IDH1KD tx – qHTS for induction of synthetic lethality in tumor cells producing 2HG: qHTS for the HT-1080-IDH1KD cell line. HT-1080 IDH1 knockdown viability, ATP luminescence, 48 h. Potency, µM (series often up to 46.1 µM), most hits filed as cytotoxic. 360,000 tested, 2% active
#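 Assay cells: HT-1080 with IDH1 knockdown, 750 per well, RPMI/5% FBS. Exposure: 48 h at 37 °C following 2 h pre-incubation. Read: CellTiter-Glo luminescence; fitted concentration-response, curve class assigned.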
# DT40 TDP1 CPT – qHTS for Inhibitors of human tyrosyl-DNA phosphodiesterase 1 (TDP1): qHTS in cells in presence of CPT. chicken DT40 Tdp1-/-;hTDP1 cells + 20 nM CPT, ATP luminescence, 48 h. Potency, µM (doses to about 46.2 µM), most hits filed as inhibitors. 420,000 tested, 12% active; also: nearly all actives have a fitted effect of over 55% in size
#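 Chicken DT40 Tdp1-/- cells complemented with human TDP1, 400 cells/well, exposed to compounds plus 20 nM camptothecin for at least 48 h at 37 C; viability read as ATP content by CellTiter-Glo luminescence.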
# HT1080-NT tox – qHTS for induction of synthetic lethality in tumor cells producing 2HG: qHTS for the HT-1080-NT fibrosarcoma cell line. HT-1080-NT fibrosarcoma viability, CellTiter-Glo ATP luminescence, 48 h. Potency, µM (series often up to 46.1 µM), actives largely listed as cytotoxic. 360,000 tested, 1.6% active;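 also: NT is the 2HG producing partner of a matched IDH1 knockdown line; nearly all actives have a fitted effect of over 55% in size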
#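 Viability of the 2HG-overproducing fibrosarcoma line after 48 hours of compound exposure at 37 degrees C was determined by luminescence with CellTiter-Glo, and concentration-effect curves were then fitted and categorized.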
# TDP1 cell noCPT – qHTS for Inhibitors of human tyrosyl-DNA phosphodiesterase 1 (TDP1): qHTS in cells in absence of CPT; DT40 Tdp1-/- hTDP1 cells, no CPT, ATP luminescence, 48 h; Potency, µM (highest dose often 46.2 µM), actives largely listed as inhibitors; 420,000 tested, 15% active; AID 686978, 2013; also: nearly all actives have a fitted effect of over 55% in size
#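 Luminescent ATP content (CellTiter-Glo) served as the growth readout. Knockout chicken DT40 cells expressing human TDP1 were exposed to compounds without camptothecin for a minimum 48 hr at 37 °C.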
# IL-1B inflam inh – qHTS for Inhibitors of Inflammasome Signaling: IL-1-beta AlphaLISA Primary Screen; THP-1 LPS/ATP IL-1B secretion, AlphaLISA, 16 h; stronger effect = lower value; activity change, % at 57.5 µM; 360,000 tested, 4.7% active; in the data active = activity change below about -50%; inconclusive = mostly about -30% to -49%
#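 THP-1 cells pretreated 1 hr with compounds (up to 57.5 uM final), then stimulated with LPS (250 ng/mL final) plus ATP (1.25 mM final); secreted IL-1B measured by AlphaLISA after 16 hr, decreased signal indicating inhibition.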
# A number is an active result; n = inactive; u = inconclusive; x = no result given; [ ] = dose if it differs, or a comment. Shown are actives, neighbours in structure and some others; about 19% of the full set was active somewhere. Unless noted, calls follow the shape of the dose curve; as a rule, active = well fitted curve in the direction sought with a large enough effect; inconclusive = small, poorly fitted or top-dose-only effect, or another doubt; inactive = no such curve, though single readings can be large; an effect the other way counts as inactive or inconclusive.
SMILES,HT1080 IDH1KD tx,DT40 TDP1 CPT,HT1080-NT tox,TDP1 cell noCPT,IL-1B inflam inh
Cc1cc(S(=O)(=O)NCc2nc(N3CCCC3)c3cc(Cl)ccc3n2)c(C)s1,x,n[9.04 µM],x,n,x
COC(=O)c1cn[nH]c1NC(=S)Nc1ccc(Cl)c(Cl)c1,u,u,u,25µM,n
CN(CC(=O)Nc1ccc(Cl)c(Cl)c1)C(=O)/C=C/c1ccc(F)cc1,n,n,n,n,n
CCN1CCN(CCCNC(=O)c2ccc3c(c2)sc2nc(-c4ccc(C)cc4)cn23)CC1,x,1.3µM,x,1.3µM,x
COc1ccc(-c2ccc3c(c2)[C@@H]2C[C@H](N(C)C(=O)Nc4ccccc4)[C@H]([C@H](C)O)C(=O)N2CC3)cc1,n,u,n,u,n
CCOC(=O)Cc1cc(=O)n2[nH]cc(-c3cccc(Br)c3)c2n1,u,u,n,23.1µM,n
Cc1nc2ccc(Nc3ccncc3)cc2s1,n,n,n,n,n
CC(=O)N1CCC2(CC1)OC(=O)C(C)=C2C(=O)Nc1cc(C)ccc1C,x,n,x,n,x
CC(=O)OCCNc1cc(SC(C)C)c2nonc2c1[N+](=O)[O-],n,n,n,u,n
Cc1[nH]n(-c2ccccc2)c(=S)c1C=NCCCN=Cc1c(C)[nH]n(-c2ccccc2)c1=S,n,u,n,n,-97
O=C(NCc1ccc(N2CCCC2=O)cc1)c1ccc(F)cc1,n,n,n,n,n
N/C(=N\OC(=O)COc1ccc2ccccc2c1)c1ccncc1,n,21µM,n,u,n
N#Cc1cccc(NC(=O)N2CC[C@@]3(CCCN(C(=O)c4cc(C(F)(F)F)cc(C(F)(F)F)c4)C3)C2)c1,x,n,x,n,x
COc1ccc(CNC(=O)C2CCN(S(=O)(=O)c3ccccc3)CC2)cc1,n,n,n,n,n
COc1ccc(OC)c(NC(=O)CN2C(=O)CCc3cc(S(=O)(=O)N4CCCCC4)ccc32)c1,x,25.9µM,x,u,x
Cc1cccc(-n2c(C)nc3cc(C(=O)NCCC4=CCCCC4)ccc32)c1,x,14.6µM,x,u,x
COc1cc(CNc2nc3ccccc3n2Cc2ccccc2)ccc1O,n,n,n,u,n
CCOC(=O)[C@]12CCCC=C1N(Cc1ccc(Cl)cc1Cl)C(=O)[C@H](CC(=O)NCc1ccc(C)o1)C2,u,u,u,u,n
CC(Oc1ccc(F)cc1)C(=O)NN (stereo not drawn),n,n,n,n,n
O=C(N/N=C/c1c(O)ccc2ccccc12)C(=O)N1CCCC1,u,u,u,u,n
O=C(c1ccccc1Oc1ccc(C(F)(F)F)cc1[N+](=O)[O-])N1CCOCC1,n,n,n,n,n
CN(C)CCCNC(=S)NCC(c1ccc(Cl)cc1Cl)c1c[nH]c2ccccc12 (stereo not drawn),16µM,u,21µM,u,-104
CCCn1c(N)c(N(CCOC)C(=O)c2ccc(N(C)S(=O)(=O)c3ccc(C)cc3)cc2)c(=O)[nH]c1=O,n,n,n,n,n
CC1CCC(C(C)C)C(OCC(O)CNC(C)C)C1 (stereo not drawn),n,23µM,n,u,n
CCc1nn2c(=O)cc(COC(=O)c3ccc(SC)cc3OC)nc2s1,n,n,n,n,n
SMILES,HT1080 IDH1KD tx,DT40 TDP1 CPT,HT1080-NT tox,TDP1 cell noCPT,IL-1B inflam inh
C=CCN=c1scc(-c2ccccc2)n1/N=C/c1ccccn1,18µM,1.8µM,18µM,1.3µM,u
COc1ccc(-n2c(C)c(C(C)=O)c(C(C)=O)c2C)cc1OC,n,n,n,n,n
CCOC(=O)C(C(=O)OCC)c1cc(Br)c2noc3c2c1C(=O)c1ccccc1-3,11.6µM,3.66µM,9.2µM,2.59µM,-88.8
Cc1cccc(N(CC(N)=O)C2SC(=O)N(Cc3cccc(C(=O)O)c3)C2=O)c1 (stereo not drawn),x,n,x,n,x
CC(C)C[C@H]1CN=C(Nc2ccccc2)N1CC1CCCCCC1,n,u,n,21µM,n
Cc1ccc2oc(-c3cc(NC(=O)/C=C/c4ccco4)ccc3Cl)nc2c1,x,u,x,20.6µM,x
Cc1ccccc1CNc1ncnc2c1ncn2[C@@H]1O[C@H](CO)[C@@H](O)[C@H]1O,x,u,x,11.9µM,x
O=S(=O)(Nc1cccc(-c2ccc(N3CCCCC3)nn2)c1)c1ccc(F)cc1F,x,u,x,25.9µM,x
CC(CCc1ccccc1)NC(=O)c1ccc(NC(=O)c2ccccc2)cc1 (stereo not drawn),n,15µM,16µM,10µM,n
CCOC(=O)[C@H]1[C@H]2COc3ccccc3[C@@H]2N2C(=O)[C@@H](CO)NC(=O)[C@@]12C,n,n,n,n,n
CC(C)(O)C#Cc1ccc(CN2CCc3nnc(CNC(=O)c4cccc(F)c4)n3CC2)cc1,x,n,x,n,x
Cc1ccc(-n2nnnc2SCC(=O)Nc2cccc(NC(=O)c3ccco3)c2)cc1C,n,u,n,16.4µM,n
COc1ccc(CCC(=O)Nc2ccc(Cl)c(S(=O)(=O)N3CCCC3)c2)cc1,u,21µM,u,u,n
NNc1ccc(Cl)c(C(=O)O)c1,n,n,n,n,n
CCOC(=O)N1CCc2c(sc3c2C(=O)NC(c2ccc(C(=O)OC)cc2)N3)C1 (stereo not drawn),x,7.3µM,x,13µM,x
COc1ccc(-c2c(NC(=O)c3ccco3)oc3c(C)cccc3c2=O)cc1OC,n,u,n,u,n
CS(=O)(=O)N1CCC(C(=O)Nc2ccccc2Br)CC1,n,n,n,n,n
Cc1c(C(=O)NCc2ccccc2C(F)(F)F)sc(=O)n1Cc1ccc(S(=O)(=O)N(C)C)cc1,n,u,n,21µM,n
O=C(Nc1cccc(NC(=O)c2cccs2)c1)c1ccc([N+](=O)[O-])o1,23µM,3.3µM,10µM,3.7µM,-102
N#C/C(=C/c1ccc2c(c1)OCO2)C(=O)Nc1ccc(O)cc1,n,7.31µM,n,11.6µM,n
CCOC(=O)c1ccc(NC(=O)CC2C(=O)N(c3ccc(C)cc3)C(=O)N2C2CCCC2)cc1 (stereo not drawn),x,u,x,20.6µM,x
Cc1ccc(Sc2c(C(=O)NCc3ccccc3C)[nH]c3ccccc23)cc1,x,u,x,n,x
COc1ccc(C)c2sc(NC(=O)CCS(=O)(=O)c3ccccc3)nc12,u,23µM,n,16µM,-90
CN1CCN(CCNC(=O)c2ccc3nc(-c4ccc(F)cc4)c(-c4ccc(F)cc4)nc3c2)CC1,23µM,u,18µM,u,-53
